The source of these data is PubChem BioAssay AID720506 (National Center for Advancing Translational Sciences (NCATS), 2013).

Among all 2,300 compounds or so, about 95 (4%) were called active. Roughly 17% stayed inconclusive and do not appear here. For the sample, actives were picked, then their nearest neighbours and some compounds at random. Values without a mark were called inactive. Calls follow the shape of the dose curve; as a rule, active = well fitted activation curve with a large enough effect; inconclusive = small, poorly fitted or top-dose-only effect; inactive = flat fitted curve, though single readings scatter.
Potency is read from the fitted curve at half-maximal effect.

In the assay the target is D(3) dopamine receptor (Homo sapiens) (UniProt P35462). Nature of the assay: qHTS of D3 Dopamine Receptor Agonist: D3 Dopamine Receptor B-arrestin Agonist Confirmatory Assay. Also: nearly all actives have a fitted effect of over 70% in size.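 As to activation: 100% = dopamine control response.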 Conditions: DiscoveRx D3 beta-arrestin cells, luminescence, 90 min; series mostly up to 76.9 µM; activation: at the top concentration. The text has this: D3 DARs represent a very important target for the treatment of several neuropsychiatric disorders. Indeed, one of the most promising therapeutic applications for the D3 DAR is in the area of addiction and related disorders. […] These findings have been observed with a number of addictive substances including cocaine, amphetamine, nicotine, and alcohol. […] Increased D3 DAR activity can thus lead to neuroprotective and neurorestorative actions in the CNS. […] This assay is used to confirm the activity of the identified D3 dopamine receptor agonist. Activation is the desired outcome for this assay. NIH Molecular Libraries Probe Production Centers Network [MLPCN] NIH Chemical Genomics Center [NCGC] MLPCN Grant: NS064831 Assay Submitter (PI): David Sibley
Sequence of D(3) dopamine receptor (Homo sapiens) (P35462 whole entry, looked up): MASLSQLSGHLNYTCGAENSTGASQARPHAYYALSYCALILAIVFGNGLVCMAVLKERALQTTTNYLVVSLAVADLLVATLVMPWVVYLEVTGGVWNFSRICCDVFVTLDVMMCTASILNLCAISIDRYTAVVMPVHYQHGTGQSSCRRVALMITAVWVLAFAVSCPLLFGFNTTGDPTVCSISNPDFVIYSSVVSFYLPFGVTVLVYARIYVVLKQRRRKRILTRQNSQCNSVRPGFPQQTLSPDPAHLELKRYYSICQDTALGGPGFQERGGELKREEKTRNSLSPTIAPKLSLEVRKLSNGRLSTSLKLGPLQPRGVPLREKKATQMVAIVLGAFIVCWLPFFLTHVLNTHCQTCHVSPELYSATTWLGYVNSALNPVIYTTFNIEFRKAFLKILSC
Freshly passaged DiscoveRx D3 cells are plated in 1536 well white, solid bottom plates at a density of 1500 cells/well in 3microl of complete media. After an overnight incubation at 37 degrees C in 5% CO2, cells are loaded with 23nl of test compound from the compound library (as well as dopamine controls) using a 1536 pintool and incubated at 37 degrees C for 90 minutes. Two microliters of DiscoveRx reagent is then added to all cells, and they are incubated for an additional 30 - 60 minutes at room temperature. Following incubation, luminescence is measured on a ViewLux CCD-based luminometer reader using a 20 sec exposure time.
(In qHTS, concentration-response curves come from the screen itself.)
Regarding `O=C(CSC1CC(=O)N(CCc2ccccc2)C1=O)Nc1ccc(Cl)cc1` (configuration not stated), the “activation” value was -1.08%.

For `[O-][N+]12CCCCC1CCCC2CO` (configuration not stated), the “activation” value is -6.66%.

As to `CCCN(CC(=O)Nc1ccccc1C)C(=O)c1ccc2[nH]c3c(c2c1)CC(C)CC3` (configuration not stated), the “activation” value was -0.304%. For `CC(=C1C(=O)c2ccccc2C1=O)N1CCN(c2ccccn2)CC1`, the “activation” value was 7.68%.

In the case of `CCC(=O)c1ccc(OCC(=O)Nc2ccc(N3CCCCC3)cc2)cc1`, the “activation” value is -2.57%. Same read-out and setting: with `CC(CCc1ccccc1)NCC(O)c1cccc([N+](=O)[O-])c1` (configuration not stated) the figure was -0.828%; with `Cn1c(C(=O)NCCCN2CCN(c3cccc(Cl)c3)CC2)cc2c(=O)n(C)c3ccccc3c21`, -22%; with `O=C(OCc1nc2ccccc2[nH]1)C1CCCCC1`, -2.95%. On the same count and under the same terms, in the case of `CCC(CC)NC(=O)/C=C/c1cccc([N+](=O)[O-])c1` it was 0.387%.

For the molecule `COc1ccc(CC(NC(C)=O)C(=O)N2CCN(C(=O)Nc3cccc(Cl)c3)CC2)cc1OC` (configuration not stated), the “activation” value was -10.7%. Still for that read-out and setting: in the case of `O=C(C1CC(=O)N(c2ccc(F)cc2)C1)N1CCN(c2ccccc2)CC1` (configuration not stated) it was -1.88%; in that of `COc1ccc(C2NC(=O)C(=O)/C2=C(\O)c2ccc(Cl)cc2)cc1OC` (configuration not stated), -9.76%. Same read-out and setting: with `O=C(c1c(F)cccc1F)N1CCN(S(=O)(=O)c2ccc3c(c2)OCCO3)CC1` the figure was 0.221%. Same read-out and setting: with `O=C(Cc1csc(Nc2nc(=S)[nH]c3ccccc23)n1)NCCCN1CCN(c2cccc(Cl)c2)CC1` the figure was -8.61%; with `CCn1c(=O)n(CC)c2cc(N3CCCC3)c(NC(=O)c3ccccc3Br)cc21`, -1.66%.

With `Cc1n[nH]c(C)c1S(=O)(=O)N1CCCC(C(=O)NCC2COc3ccccc3O2)C1` (configuration not stated), the “activation” value is 5.77%. On the same count and under the same terms, in the case of `O=C(CCCn1c(=O)[nH]c2cc(Cl)ccc2c1=O)NCCN1CCN(c2ccccc2)CC1` it was -3.42%. In the case of `CC[C@H](C)C(=O)N[C@H]1CCCN1C(=O)/C=C/c1ccccc1`, the “activation” value was -7.23%. Same read-out and setting: in the case of `O=C(COc1coc(CN2CCN(c3ccccc3)CC2)cc1=O)Nc1ccccc1F` it was 15.3%; in that of `COc1cc(OC)c2ccc(=O)oc2c1C(CCN1CCN(c2ccccc2)CC1)c1ccc2c(c1)OCO2` (configuration not stated), 25.2%.

On to `O=C(c1ccc2c(c1)OCCO2)C1CCN(S(=O)(=O)c2cccc(F)c2)CC1`, for which the “activation” value was -8.28%. As for `NS(=O)(=O)c1ccc(CCNS(=O)(=O)c2cccc3cccnc23)cc1`, the “activation” value was -7.06%.

As to `CC(C)(C)n1ncc2c(=O)n(Cc3c(Cl)cccc3Br)cnc21`, the “activation” value was 7.37%. With `CC(=O)C[C@@H](O)CC(=O)[C@H]1OC(=O)CCCCCCc2ccccc21`, the “activation” value was -0.58%. Still for that read-out and setting: with `COc1ccc(N2CCN(Cc3cc(=O)oc4ccc5ccccc5c34)CC2)cc1` the figure was -2.9%. Same read-out and setting: in the case of `CC(=O)OC(C)C[N+](C)(C)C` (configuration not stated) it was -10%; in that of `CCCN1CC=C2C(C#N)=C(N)C(C#N)(C#N)C(c3cc(OC)ccc3OC)C2C1` (configuration not stated), -11.6%. `COc1ccc(NC(C)=O)cc1NC(=O)CN1CCN(c2ccccn2)CC1`: the “activation” value was 15.7%. Regarding `Cc1c(CN2CC[C@@H](N3CCN(c4ccccn4)CC3)[C@H](O)C2)[nH]c2ccc(F)cc12`, the Potency was 28.2 µM (active). As for `Cc1ccc(O)c(-c2cc(C(=O)Nc3c(C)n(C)n(-c4ccccc4)c3=O)[nH]n2)c1`, the “activation” value was 0.15%. For `CCC(=O)Nc1ccc(C(=O)N2CCN(C(=O)c3ccco3)CC2)cc1`, the “activation” value was -6.56%. Still for that read-out and setting: in the case of `Cc1cccc(C)c1NC(=O)CNC(=O)c1ccc2c(c1)OCCO2` it was -4.56%; in that of `O=C(CCN1CCN(C/C=C/c2ccccc2)CC1)Nc1ccccc1Cl`, 20%; in that of `COc1ccc([C@H]2CC(=O)C=C(c3ccc(OC(F)(F)F)cc3)C2)cc1OC`, -7.65%. Still for that read-out and setting: in the case of `Cc1ccccc1N1CCN(CCCOc2ccc3c(C)cc(=O)oc3c2)CC1` it was 20%. Same read-out and setting: with `O=C(O[C@H]1[C@H](Cc2ccccc2)NS(=O)(=O)[C@H]2C[C@@H]3C=C[C@]12O3)c1ccc([N+](=O)[O-])cc1` the figure was -6.96%. For the molecule `O=C1c2ccccc2S(=O)(=O)N1CC(O)Cn1c2ccccc2c2ccccc21` (configuration not stated), the “activation” value is 7.56%. For the molecule `O=C(NCCCN1CCN(c2ccccc2F)CC1)C1CCC(=O)N1C1CCCCC1` (configuration not stated), the “activation” value is 3.35%. Still for that read-out and setting: in the case of `O=C(CCN1CCN(c2ccccc2)CC1)NNC(=S)Nc1ccccc1` it was 1.55%; in that of `CN(CCO)S(=O)(=O)c1ccc2c(c1)C(=O)c1cc(S(=O)(=O)N(C)CCO)ccc1-2`, 19.8%. Turning to `CCCCC(=O)NNC(=S)NC(=O)C(c1ccccc1)c1ccccc1`, the “activation” value is -17.9%. For the molecule `COC(c1ccccc1)c1nnc(CCC(=O)N2CCN(CCOc3ccccc3)CC2)o1` (configuration not stated), the Potency was 2.82 µM (active).

As for `OC(COCc1ccco1)CN1CCN(c2ccccc2)CC1` (configuration not stated), the “activation” value is -3.53%. Still for that read-out and setting: with `Cc1ccc(S(=O)(=O)N2CC(O)C[C@H]2C(=O)OCC(=O)Nc2ccc(N3CCOCC3)cc2)cc1C` (some centres not stated) the figure was -0.304%. The same measure, in the same setting: with `COc1ccc(S(=O)(=O)N2CCSCC2)cc1` the figure was -5.06%. Same read-out and setting: in the case of `Cc1c(C(=O)Nc2cccc(-c3nnc4n3CCCCC4)c2)oc2ccccc12` it was -0.331%; in that of `CC1(C)CC(=O)C=C(c2ccc3ncccc3c2)C1`, -3.23%; in that of `O=C1C=C(c2cccc(Br)c2)C[C@@H](c2ccc(F)cc2)C1`, -9.8%. In the case of `Cc1cnc(C(=O)N2CCCC(N3CCN(c4ccccc4F)CC3)C2)cn1` (configuration not stated), the “activation” value is 4.86%. On to `CCN(CCCNC(=O)c1ccc2c(c1)NC(=O)CN2C)c1cccc(C)c1`, for which the “activation” value is 9.36%. On the same count and under the same terms, with `CN1CCN(S(=O)(=O)c2cccc(C(=O)Nc3sccc3C#N)c2)CC1` the figure was 6.9%; with `O=C(CCn1c(=O)[nH]c2ccccc2c1=O)NCCCN1CCN(c2cccc(Cl)c2)CC1`, 3.76%. The same measure, in the same setting: with `O=C(CN1CCN(c2ncccn2)CC1)Nc1ccccc1C(F)(F)F` the figure was 7.45%; with `O=c1cc(CCl)nc2scc(-c3ccccc3)n12`, -6.56%. As to `NS(=O)(=O)c1ccc(CCNC(=O)NC2CCCCC2)cc1`, the “activation” value is -9.36%. On the same count and under the same terms, in the case of `C/C(=N\NC(=S)NC1CCCCC1)c1ccc(C)o1` it was -16.5%; in that of `COc1ccc([C@H]2CC(=O)C=C(c3ccc(CO)cc3)C2)cc1`, -2.54%; in that of `COc1cccc(NC(=O)C2CCCN(c3ncnc4c3nc3n4CCCCC3)C2)c1` (configuration not stated), -5.52%. Still for that read-out and setting: with `O=C(NC(=O)c1ccccc1)Nc1ccccc1O` the figure was -12.9%; with `Cc1cccc(OCC(=O)NCC(=O)N/N=C/c2ccc(N(C)C)cc2)c1`, -8.89%.

As for `Cc1c(CC(=O)N2CCN(C(=O)C3COc4ccccc4O3)CC2)c(=O)oc2c(O)c(O)ccc12` (configuration not stated), the Potency is 28.2 µM (active). On to `O=C1CC[C@H](O)CCN1[C@H](CSc1ccc(Br)cc1)Cc1ccccc1`, for which the “activation” value is -4.53%. The same measure, in the same setting: in the case of `CC(OC(=O)/C=C/c1ccccc1)C(=O)NC1CCCCC1C` (configuration not stated) it was -7.01%.

`CCn1cc(C(=O)N2CCN(Cc3ccc4c(c3)OCO4)CC2)c2cc(OC)c(OC)cc2c1=O`: the “activation” value is 8.46%. `O=C(CNCc1cccs1)Nc1cc(S(=O)(=O)N2CCCC2)ccc1Cl`: the Potency is 17.8 µM (active). In the case of `CC(=O)Nc1ccc(OCC(O)CN2CCN(c3ccccc3Cl)CC2)cc1` (configuration not stated), the “activation” value is -5.41%. On the same count and under the same terms, in the case of `O=S(=O)(c1ccc(F)cc1)N1CC=C(c2ccccc2)CC1` it was 13.2%.
